LASV entry inh: Lassa virus entry inhibition | Lassa virus pseudotyped entry inhibition, cell-based qHTS | Potency, µM (top dose mostly 49.2 µM), usual class: inhibitors | 18,000 compounds, 4.1% hits | AID 720533
MARV entry inh: Marburg virus entry inhibition; Potency, µM (doses to about 49.2 µM), most hits filed as inhibitors; AID 720532; 18,000 compounds, 6.5% hits; Marburg virus pseudotype entry/binding inhibition, cell-based
Of the large screens only hits and unclear results are named; the others gave an inactive call; ! = not confirmed by another sample. Only some compounds are listed: those with a hit (about 8% of all), similar ones and a draw of the others. The call rests on the fitted dose curve; tested in HEK293 cells.

CC(=O)OC[C@@]12C(=O)[C@@H](O)[C@@H](C)[C@]3(C[C@@H](c4ccoc4)O[C@@H]3OC(C)=O)[C@H]1CCC[C@]21CO1	none
COc1ccccc1-c1nc(NCc2cnc(C)cn2)c2ccccc2n1	none
C[C@@H]1C=CCCO[C@]12C(=O)N(CC1CC1)c1ccccc12	none
CN(Cc1cnc2ccccn12)C1CCN(c2cccc(NC(=O)c3cccnc3)c2)CC1	none
COC(=O)C1=C(C)N(Cc2ccccc2)C(=NCC2CC2)NC1c1ccc(Br)cc1 (stereo unspecified)	none
C[C@@H]1CC2=CCCC2[C@]2(O1)C(=O)N(Cc1ccc(F)cc1)c1cccc(Br)c12 (stereo partly specified)	none
CC[C@H](C)[C@H](NC(=O)[C@@H](N)Cc1ccc(O)cc1)C(=O)NCC(=O)N[C@@H](CO)C(=O)N[C@@H](CCCN=C(N)N)C(N)=O	none
OC(c1ccc2c(c1)CN(Cc1cccc3nccnc13)CCO2)C1CCCCC1 (stereo unspecified)	none
COc1cccc(CN2c3ccc(Br)cc3C(O)CS2(=O)=O)c1 (stereo unspecified)	none
CC(C)C1C(=O)N(Cc2cn(CC3CCCCC3)nn2)CCS(=O)(=O)N1Cc1ccc(-c2ccc(Cl)nc2)cc1 (stereo unspecified)	MARV entry inh inconclusive
COc1ccccc1-c1ccc2ncnc(N(C)C)c2c1	none
c1ccc([C@H]2CNCc3ccccc32)cc1	none
CC(C)Oc1ccc(C(=O)NCC2Cc3cc(F)cc(-c4cnccn4)c3O2)cc1 (stereo unspecified)	none
CCN1C(=O)[C@@H]2[C@H]3[C@H](O)[C@H](O)CC(=NO[C@@H]4O[C@H](COC(C)=O)[C@@H](OC(C)=O)[C@H](OC(C)=O)[C@@H]4OC(C)=O)[C@@H]3CC[C@H]2C1=O	none
CC(=O)OCOC(=O)CN(CC(=O)OCOC(C)=O)c1ccccc1OCCOc1ccccc1N(CC(=O)OCOC(C)=O)CC(=O)OCOC(C)=O	LASV entry inh inconclusive, MARV entry inh 16µM
COc1cc2nc(N3CCCC(O)C3)c(CNCc3ccccc3C(F)(F)F)cc2c(OC)c1OC (stereo unspecified)	none
CC[C@H](C)[C@@H](C(=O)OC)N1Cc2ccccc2Oc2cc(Br)ccc2S1(=O)=O	none
CC(C)(C)c1cc(C=C(C#N)C#N)cc(C(C)(C)C)c1O	LASV entry inh 25.1µM, MARV entry inh 2.82µM
c1ccc2sc(C3(N4CCCCC4)CCCCC3)cc2c1	LASV entry inh inconclusive, MARV entry inh 11µM
CC(C)(S)[C@H](N)C(=O)O	none
CN(Cc1cnc2nc(N)nc(N)c2n1)c1ccc(C(=O)NC(CCC(=O)O)C(=O)O)cc1 (stereo unspecified)	LASV entry inh inconclusive, MARV entry inh 0.28µM
COc1cc(CN2CCC3(CCC(CNC(=O)c4ccccc4)O3)CC2)cc(OC)c1 (stereo unspecified)	MARV entry inh 13µM
CC1=C(C/C=C(\C)CCC[C@H](C)CCC[C@H](C)CCCC(C)C)C(=O)c2ccccc2C1=O	none
COC(=O)C(C)c1ccc(C(=O)c2cccs2)cc1 (stereo unspecified)	none
O=c1[nH]c2ccccc2n1C1CCN(CCCC(c2ccc(F)cc2)c2ccc(F)cc2)CC1	LASV entry inh 25µM!, MARV entry inh 14µM
CC1CCN(CCCC(=O)c2ccc(F)cc2)CC1	none
O=C(O)CCC(=O)c1ccc(-c2ccccc2)cc1	MARV entry inh 0.1µM!
CC/C(=C(/c1ccccc1)c1ccc(OCCN(C)C)cc1)c1ccccc1	MARV entry inh 3.2µM (no result: LASV entry inh)
COC1(CS(=O)c2ccccc2)CCN(CCc2c[nH]c3ccc(F)cc23)CC1 (stereo unspecified)	MARV entry inh 16µM
CN(C)CCOc1ccc(-c2nc(-c3ccc4c(c3)CCC4=NO)c(-c3ccncc3)[nH]2)cc1	MARV entry inh inconclusive
Nc1c(N=Nc2ccc(-c3ccc(N=Nc4cc(S(=O)(=O)O)c5ccccc5c4N)cc3)cc2)cc(S(=O)(=O)O)c2ccccc12	MARV entry inh 12.6µM
Clc1ccc(C[n+]2cc(-c3ccccc3)n3c2CCCCC3)c(Cl)c1	LASV entry inh inconclusive, MARV entry inh 8.9µM
O=C(O)CC/C=C\CC[C@@H]1[C@@H](N2CCCCC2)[C@@H](O)C[C@@H]1OCc1ccc(-c2ccccc2)cc1	none
